A selection: hits, their analogues and other compounds. The true share with any hit is near 12%.
G9a block = G9a (human) methyltransferase inhibition | Q96KQ7 | G9a H3K9 monomethylation, AlphaScreen, 2 h | Potency, µM (highest dose often 102 µM), for inactives: top-dose activity, negative = inhibition, actives largely listed as inhibitors | 350,000 compounds, 8.8% hits | AID 504332; further: on the % scale 0 is the no-effect control and ±100 the full control effect; nearly all actives have a fitted effect of over 75% in size
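Chemiluminescent proximity detection of H3K9 monomethylation, read after 10 min bead incubation in the dark. Reaction: 20 nM G9a, 500 nM biotin-H3K9 peptide, 20 uM SAM cofactor, 2 h, room temperature, following 15 min enzyme-compound preincubation.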
Sfp inh = blocks B. subtilis Sfp PPTase activity; Q9F4F7; Biochemical Sfp PPTase activity, qHTS; Potency, µM, for inactives: largest response in the series, negative = inhibition, usual class: inhibitors; 310,000 compounds, 3.5% hits;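 further: the enzyme is Sfp with the accession as filed and its product quenches rhodamine fluorescence; 0% = enzyme reaction without inhibitor and -100% = no enzyme wells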
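Reaction rates are the 30-min fluorescence difference (ex 525, em 598 nm) in wells containing 15 nM Sfp, 5 uM rhodamine-CoA and 12.5 uM BHQ-2-YbbR at pH 7.6 with 10 mM MgCl2.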
JMJD2A Tudor inh = JMJD2A Tudor domain (human) inhibition. AlphaScreen JMJD2A-Tudor / H3K4me3 peptide binding. Potency, µM (top dose mostly 114 µM), for the others: top-dose activity change, negative = inhibition, most hits filed as inhibitors. 390,000 compounds, 4.4% hits; further: on the % scale 0 is the no-effect control and ±100 the full control effect; nearly all actives have a fitted effect of over 50% in size
BAZ2B block = blocks human BAZ2B; 360,000 compounds, 4.4% hits; AlphaScreen BAZ2B-H3K14Ac peptide displacement; Potency, µM (titrated, usually from 114 µM), without a hit: top-dose activity change, negative = inhibition, actives largely listed as inhibitors; AID 504333; Q9UIF8; further: on the % scale 0 is the no-effect control and ±100 the full control effect; nearly all actives have a fitted effect of over 60% in size
Target sequence (Q9UIF8 whole entry, looked up): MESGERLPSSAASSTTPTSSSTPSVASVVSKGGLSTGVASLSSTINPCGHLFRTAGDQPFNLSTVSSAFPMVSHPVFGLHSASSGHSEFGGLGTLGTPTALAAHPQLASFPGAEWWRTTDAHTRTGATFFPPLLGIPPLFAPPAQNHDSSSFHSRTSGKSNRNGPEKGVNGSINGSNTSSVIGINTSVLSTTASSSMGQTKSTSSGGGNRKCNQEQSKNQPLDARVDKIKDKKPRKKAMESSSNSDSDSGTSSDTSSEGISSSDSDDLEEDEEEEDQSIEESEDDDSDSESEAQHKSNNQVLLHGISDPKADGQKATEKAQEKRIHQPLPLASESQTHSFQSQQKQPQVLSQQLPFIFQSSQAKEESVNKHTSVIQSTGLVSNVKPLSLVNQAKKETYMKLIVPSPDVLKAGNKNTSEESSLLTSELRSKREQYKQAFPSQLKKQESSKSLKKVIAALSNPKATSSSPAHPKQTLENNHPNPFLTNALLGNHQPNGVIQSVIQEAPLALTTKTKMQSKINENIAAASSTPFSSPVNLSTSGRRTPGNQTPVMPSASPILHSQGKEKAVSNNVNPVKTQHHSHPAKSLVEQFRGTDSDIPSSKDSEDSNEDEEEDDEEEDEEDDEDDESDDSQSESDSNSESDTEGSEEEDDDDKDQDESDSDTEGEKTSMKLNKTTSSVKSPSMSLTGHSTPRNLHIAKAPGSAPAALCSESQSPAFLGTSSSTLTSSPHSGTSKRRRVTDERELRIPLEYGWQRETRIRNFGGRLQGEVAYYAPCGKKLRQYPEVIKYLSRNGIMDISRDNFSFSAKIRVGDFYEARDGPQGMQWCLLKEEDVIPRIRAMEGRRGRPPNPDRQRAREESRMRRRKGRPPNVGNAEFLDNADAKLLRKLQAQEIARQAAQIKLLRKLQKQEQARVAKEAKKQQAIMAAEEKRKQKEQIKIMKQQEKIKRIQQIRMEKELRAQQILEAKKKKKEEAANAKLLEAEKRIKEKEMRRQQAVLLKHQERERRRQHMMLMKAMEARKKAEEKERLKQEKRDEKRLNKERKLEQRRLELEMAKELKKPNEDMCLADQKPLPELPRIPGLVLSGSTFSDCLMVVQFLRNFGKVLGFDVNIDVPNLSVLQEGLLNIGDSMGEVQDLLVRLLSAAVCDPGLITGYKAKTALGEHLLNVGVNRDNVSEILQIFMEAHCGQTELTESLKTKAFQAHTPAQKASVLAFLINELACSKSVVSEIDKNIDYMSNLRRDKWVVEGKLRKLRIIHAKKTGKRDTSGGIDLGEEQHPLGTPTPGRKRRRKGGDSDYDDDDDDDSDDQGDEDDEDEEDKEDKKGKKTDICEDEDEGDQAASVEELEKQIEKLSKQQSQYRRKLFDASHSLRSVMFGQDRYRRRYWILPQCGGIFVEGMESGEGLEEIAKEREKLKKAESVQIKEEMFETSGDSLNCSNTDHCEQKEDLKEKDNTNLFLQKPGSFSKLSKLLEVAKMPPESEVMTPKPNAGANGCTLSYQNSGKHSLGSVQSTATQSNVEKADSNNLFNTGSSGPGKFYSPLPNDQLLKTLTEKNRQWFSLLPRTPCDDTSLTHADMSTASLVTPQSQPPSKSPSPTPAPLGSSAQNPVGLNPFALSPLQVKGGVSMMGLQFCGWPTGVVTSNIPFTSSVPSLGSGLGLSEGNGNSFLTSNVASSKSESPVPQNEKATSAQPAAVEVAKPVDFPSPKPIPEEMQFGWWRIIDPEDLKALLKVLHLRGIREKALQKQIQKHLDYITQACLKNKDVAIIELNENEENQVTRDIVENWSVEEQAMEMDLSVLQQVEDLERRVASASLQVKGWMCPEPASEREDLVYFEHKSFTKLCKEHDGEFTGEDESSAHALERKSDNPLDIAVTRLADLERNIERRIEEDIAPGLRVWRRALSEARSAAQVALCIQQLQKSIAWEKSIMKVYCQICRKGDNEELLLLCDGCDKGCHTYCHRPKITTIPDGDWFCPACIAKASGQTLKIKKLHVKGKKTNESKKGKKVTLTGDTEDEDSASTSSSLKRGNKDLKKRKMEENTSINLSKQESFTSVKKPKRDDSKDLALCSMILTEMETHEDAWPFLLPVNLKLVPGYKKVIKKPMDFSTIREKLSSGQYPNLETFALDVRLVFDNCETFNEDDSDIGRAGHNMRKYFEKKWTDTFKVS
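Multi-concentration screen (max 110 uM) measuring displacement of acetylated histone H3 peptide from BAZ2B by AlphaScreen, using 50 nM protein, 50 nM peptide and 10 ug/mL streptavidin donor plus Ni-chelate acceptor beads.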
HP1b binding inh = HP1-beta chromodomain-methylated histone interaction inhibition. AID 540317. 390,000 compounds, 0.56% hits. AlphaScreen HP1-beta / biotin-H3K9me3 peptide binding. Potency, µM (doses to about 114 µM), for the others: top-dose activity change, negative = inhibition, hits mostly inhibitors. P83916; further: nearly all actives have a fitted effect of over 70% in size
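AlphaScreen: HP1-beta (50 nM) preformed 30 min with biotin-H3(1-18)K9me3 peptide (50 nM) in PBS pH 7.4, 0.01% Tween-20. Compound added for 30 min at RT, then streptavidin donor/nickel chelate acceptor beads (10 ug/mL) for 30 min.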
An asterisk follows results filed as active; ? = inconclusive; . = no result given; [ ] = remark or other dose. The call rests on the fitted dose curve; in most records, active means well fitted curve in the direction sought with a large enough effect; inconclusive means small, poorly fitted or top-dose-only effect, or another doubt; inactive means no such curve, though single readings can be large; an effect the other way counts as inactive or inconclusive. Potency means the concentration at half of the fitted maximal effect.

SMILES	G9a block	Sfp inh	JMJD2A Tudor inh	BAZ2B block	HP1b binding inh
COc1ccc(C(=O)NC(Cc2c[nH]c3ccccc23)C(=O)O)cc1 (centres undefined)	13.6%	12.0%	-14.8%	0.4%	30.5%
COCCN1C(=O)N[C@@H](c2cccc(C(F)(F)F)c2)[C@H](C(=O)OC)[C@H]1C	.	11.9%	-7.1%	.	64.4%
COc1ccc(CC2=C(O)c3ccccc3C(=O)C2=O)cc1	?	23.8%	-31.5%	?	-0.3%
COc1ccc(/C=C2/Sc3ccc(C(=O)NCCCN4CCOCC4)cc3NC2=O)cc1OC	?	-2.8%	?	?	-2.5%[57 µM]
C/C(=N\NC(=O)c1c([N+](=O)[O-])c(C)nn1C)c1ccc(NC(=O)C2CCCC2)cc1	19.3%	11.1%	-23.3%	-16.7%	22.4%
CC(=O)OC1CC2C(C)(C)C(=O)CC[C@]2(C)C2CC[C@]3(C)C(=CC(=O)OC3c3ccoc3)[C@]12C (some centres undefined)	-8.3%[2.33 µM]	-12.1%	.	.	.
CN(C)S(=O)(=O)c1ccc(C(=O)NCCSc2c(-c3ccc(Cl)cc3)[nH]c3ccccc23)cc1	?	.	-21.2%	-13.5%	19.8%
Cc1onc(-c2ccccc2)c1C(=O)NC(=S)Nc1sc2c(c1C#N)CCCC2	2µM*	44.7µM*	-35.5%	?	-3.0%
Cc1ccc(Cl)cc1OCC(=O)NCCOC(=O)Nc1sc(=S)n(C)c1C	?	-2.5%	-11.4%	-12.1%	-30.2%
Cc1nc(N[C@@H](Cc2c[nH]c3ccccc23)C(=O)O)c2oc3ccccc3c2n1	5.62µM*	11.6%	-22.7%	56.2µM*	27.3%
O=C(O)c1ccc(F)c(S(=O)(=O)Nc2ccccc2Cl)c1	-20.4%[12.7 µM]	10.6%	-16.1%	-6.1%	16.8%
NS(=O)(=O)c1ccc(CCNC(=O)C2CCCN2S(=O)(=O)c2cccc3nsnc23)cc1 (centres undefined)	79.4µM*	8.2%	-2.3%	-3.0%	30.0%
CC(=O)c1ccc(N2CCc3ccccc3C2)c([N+](=O)[O-])c1	.	28.2µM*	?	?	-18.4%
Cc1ccc(NC(=O)C(C)Sc2nnc(C)n2C)cc1 (centres undefined)	-21.5%[0.501 µM]	70.8µM*	-4.1%	?	19.0%
O=S(=O)(Cc1ccccc1)N1CCC(N2CCN(c3ccccc3)CC2)CC1	?	-5.8%	-21.4%	3.2%	0.3%
Cc1ccc(OCCNC(=O)c2cc(C(=O)NCCOc3ccc(C)cc3)cc([N+](=O)[O-])c2)cc1	-19.5%	13.7%	-22.8%	-38.4%	6.2%
O=C(/C=C/c1ccco1)Nc1ccc(Cl)c(S(=O)(=O)N2CCOCC2)c1	50.1µM*	?	?	?	-12.7%
Cn1cccc1CC(=O)N/N=C/c1cc([N+](=O)[O-])ccc1Cl	44.7µM*	3.1%	-20.6%	?	-2.3%
COc1ccccc1C(=O)NCCC(=O)NC(C)c1ccc(-n2ccnc2)cc1 (centres undefined)	20µM*	.	-15.8%	-14.4%	35.0%
COC(=O)C1=C(C)N(c2cc(Cl)cc(Cl)c2)C(=O)C1	44.7µM*	3.3%	-20.1%	-3.7%	11.3%
COc1ccc(/C=C/C(=O)c2ccc[nH]2)c(OC)c1OC	9.2%[59 µM]	7.1%	-20.6%[57.1 µM]	-1.5%	20.9%
O=C(Nc1nc2ccc(F)cc2s1)c1ccccn1	-3.2%	10.2%	-12.5%	39.8µM*	60.6%
COc1ccc(C2/C(=C(/O)c3ccccc3)C(=O)C(=O)N2CC(C)O)c(OC)c1 (centres undefined)	?	-3.7%	17.8µM*	-25.5%	10.7%
COC(=O)c1c(NC(=S)Nc2ccc(C(=O)N3CCOCC3)cc2)sc2c1CCC2	50.1µM*	?	-16.3%	-23.3%	9.8%
O=c1c(CCc2ccccc2)nc2cnc(N3CCNCC3)nc2n1Cc1ccc(F)cc1	1.6%[12.7 µM]	50.1µM*	.	.	.
SMILES	G9a block	Sfp inh	JMJD2A Tudor inh	BAZ2B block	HP1b binding inh
CCOc1ccc(NC(=O)CSc2ccc(-c3ccco3)nn2)cc1	?	-11.7%	-24.3%	-4.0%	11.5%
CCN(CC)CCCn1c2c(c(SCC(=O)Nc3ccc(F)c(F)c3)nc1=O)CCC2	-42.7%	.	-1.4%	-4.8%	28.1%
CCn1ccc2c(OCC(=O)Nc3ccc(C(C)=O)cc3)cccc2c1=O	-1.6%[59 µM]	.	-4.9%	-14.2%	29.3%
Cc1ccc(O)c(C(CC(=O)NCc2ccco2)c2ccccc2)c1 (centres undefined)	.	9.5%	-35.2%	?	-0.2%
CC1CCN(S(=O)(=O)c2cccc(C(=O)Nc3ccccn3)c2)CC1	?	-1.1%	-19.0%	6.3%	20.1%
NC(=O)[C@@H]1CCCCNc2c(F)cc([N+](=O)[O-])cc2C(=O)N[C@@H](CC(=O)O)C(=O)N[C@@H](CCC(=O)O)C(=O)N1	?	-0.2%	?	-10.8%	31.7%
CCc1nn2c(=O)cc(COc3ccc(/C=C4\C(=N)N5N=C(CC(C)C)SC5=NC4=O)cc3)nc2s1	15.0%[59 µM]	-4.4%	44.7µM*	?	8.9%
Cc1ccc(OCC(=O)Nc2ccc(C(=O)OCc3cc(=O)n4nc(C5CC5)sc4n3)cc2)cc1	17.3%[59 µM]	.	-6.3%	-5.9%	57.5%
O=C(/C=C/c1ccc2c(c1)OCCCO2)c1ccc2ccccc2c1O	11.2µM*	39.8µM*	28.2µM*	10µM*	25.1µM*
CCOc1ccc(C(c2c(O)cc(C)n(CCOC)c2=O)N2CCN(c3ccc(F)cc3)CC2)cc1 (centres undefined)	17.8µM*	.	-18.2%	3.1%	20.9%[57 µM]
Nc1ccc(N2CCCCC2)cc1N1CCCCC1	2.51µM*	31.6µM*	28.2µM*	35.5µM*	?
Cc1ccc(N(CCC#N)C(=O)CSc2nnc3ccccn23)cc1	28.7%[12.7 µM]	.	-8.4%	-16.5%	29.5%
Cc1cc(Br)ccc1NC(=O)CN1C(=S)NC(C)(C)CC1C (centres undefined)	31.6µM*	?	2.2%	-12.9%	-18.1%
O=C(COC(=O)c1ccccn1)c1ccc([N+](=O)[O-])cc1	11.2µM*	?	25.1µM*	11.2µM*	29.2%
COc1ccc(N2CCN(C(=O)c3cccc(NS(=O)(=O)c4cccc(F)c4)c3)CC2)cc1	.	19.4%	-30.3%	39.8µM*	11.5%
O=C(C1CCCCC1)N(CCN1CCCC1)c1nc2ccccc2s1	?	19.2%	-7.9%	0.6%	10.1%
Cc1ccc(S(=O)(=O)NC(C(=O)Oc2ccc3c(C(F)(F)F)cc(=O)oc3c2)c2ccccc2)cc1 (centres undefined)	7.08µM*	-11.8%	-8.9%	2.5%	39.2%
CC12CC(c3ccccc3O1)N(C(=O)c1ccco1)C(=S)N2c1ccccc1 (centres undefined)	39.8µM*	-7.0%	-28.4%	?	-1.3%
COc1cc(C(c2oc(CO)cc(=O)c2O)c2oc(CO)cc(=O)c2O)cc(OC)c1OC	11.2µM*	-25.2%	?	50.1µM*	55.2%
Cc1nc(C)c(CC(=O)N/N=C/c2ccc(O)cc2)c(=O)[nH]1	-1.7%	12.8%	5.0%	-14.1%	35.6%
CC(C)(CC(=O)O)CC(=O)O	.	-0.2%	-17.9%	?	34.9%
Cc1ccsc1/C=N/n1cnc2sc(C)c(C)c2c1=O	11.7%[59 µM]	-4.8%	-11.5%	5.9%	11.6%
COc1cccc(/C=C/C(=O)OCC(=O)NCCC2=CCCCC2)c1	-1.9%	13.4%	8.91µM*	-28.5%	21.0%
O=C(CCC(=O)N1CCOc2ccccc21)NCc1cccs1	?	.	7.0%	-17.0%	23.0%
